Measurements taken from PubChem BioAssay (EPA / NIEHS).
Inconclusive results are not listed. Activity calls are given as the source filed them. The calls were made as follows: active = hit-call score of the fitted dose curve at least 0.9, where 1 is the maximum; inconclusive = response in the unintended direction; inactive = score below 0.9.

These compounds were tested against Beta-2 adrenergic receptor (Homo sapiens) (UniProt P07550) (assay: NVS_GPCR_hAdrb2: NovaScreen (NVS) G Protein-Coupled Receptor Assay for human Adrenergic, Beta 2 Receptor (Adrb2) (AID 2283261)).
Sequence of Beta-2 adrenergic receptor (Homo sapiens) (P07550 whole entry, looked up): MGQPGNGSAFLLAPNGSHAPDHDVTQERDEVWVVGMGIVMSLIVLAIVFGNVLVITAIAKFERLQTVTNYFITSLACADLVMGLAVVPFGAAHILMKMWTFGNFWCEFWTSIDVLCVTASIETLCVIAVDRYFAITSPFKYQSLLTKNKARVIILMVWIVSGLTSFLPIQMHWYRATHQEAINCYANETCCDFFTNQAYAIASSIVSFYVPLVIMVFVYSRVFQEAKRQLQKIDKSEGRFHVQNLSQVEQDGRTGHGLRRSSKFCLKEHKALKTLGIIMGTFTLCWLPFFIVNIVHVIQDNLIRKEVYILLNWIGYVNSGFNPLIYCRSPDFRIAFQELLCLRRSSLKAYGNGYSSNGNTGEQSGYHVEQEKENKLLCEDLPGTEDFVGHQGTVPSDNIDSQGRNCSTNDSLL
Summary of the method: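 Compounds screened in duplicate at 25 uM, then actives in concentration series. Human beta-2 receptor from CHO material, cell-free; radioligand displacement after 1 h measured by filtration and scintillation against DMSO baseline.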
`CN(C)c1nc(=O)n(C2CCCCC2)c(=O)n1C` was tested, and the outcome was “inactive”. With `Oc1ccc(C(c2ccc(O)cc2)(C(F)(F)F)C(F)(F)F)cc1` the AC50 was 25 µM (active). In the case of `CCCCCCCCCC[N+](C)(C)CCCCCCCCCC`, the AC50 is reported as 17.5 µM (active).

Each compound was assayed against human Adrenergic, Beta 3 Receptor (Adrb3), ADRB3 (gene 155) (UniProt P13945) (assay: NVS_GPCR_hAdrb3: NovaScreen (NVS) G Protein-Coupled Receptor Assay for human Adrenergic, Beta 3 Receptor (Adrb3) (AID 2283262)).
Sequence of human Adrenergic, Beta 3 Receptor (Adrb3), ADRB3 (gene 155) (P13945 whole entry, looked up): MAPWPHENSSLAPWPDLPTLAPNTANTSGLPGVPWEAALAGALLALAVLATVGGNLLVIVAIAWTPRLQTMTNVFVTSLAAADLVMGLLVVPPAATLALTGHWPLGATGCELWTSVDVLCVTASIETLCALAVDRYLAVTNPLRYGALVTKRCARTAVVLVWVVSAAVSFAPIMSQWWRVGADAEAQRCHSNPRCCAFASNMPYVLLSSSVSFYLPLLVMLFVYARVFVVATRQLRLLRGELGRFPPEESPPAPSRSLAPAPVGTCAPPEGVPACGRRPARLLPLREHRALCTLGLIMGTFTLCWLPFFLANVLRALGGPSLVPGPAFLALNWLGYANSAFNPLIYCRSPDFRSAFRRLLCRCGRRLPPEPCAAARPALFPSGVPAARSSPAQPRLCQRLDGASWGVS
Summary of the method: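 A cell-free filter binding assay read by scintillation counting, with displacement of a specific radioligand measured after 1 hour. The receptor source was SK-N-MC extracts (cells pretreated with isoproterenol and 8-bromo-cAMP). Compounds were first tested at 25 uM in duplicate and then in concentration series.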
With `Oc1ccc(C(c2ccc(O)cc2)(C(F)(F)F)C(F)(F)F)cc1` the outcome was “inactive”. With `c1cc2ccc3cccc4ccc(c1)c2c34` the outcome was “inactive”. `CCCCCCCCCC[N+](C)(C)CCCCCCCCCC` was tested, and the AC50 was 7.1 µM (active).

Each compound was assayed against human Dopamine Receptor D4.4 (DRD4.4), DRD4 (gene 1815) (UniProt P21917) (assay: NVS_GPCR_hDRD4.4: NovaScreen (NVS) G Protein-Coupled Receptor Assay for human Dopamine Receptor D4.4 (DRD4.4) (AID 2283264)).
Sequence of human Dopamine Receptor D4.4 (DRD4.4), DRD4 (gene 1815) (P21917 whole entry, looked up): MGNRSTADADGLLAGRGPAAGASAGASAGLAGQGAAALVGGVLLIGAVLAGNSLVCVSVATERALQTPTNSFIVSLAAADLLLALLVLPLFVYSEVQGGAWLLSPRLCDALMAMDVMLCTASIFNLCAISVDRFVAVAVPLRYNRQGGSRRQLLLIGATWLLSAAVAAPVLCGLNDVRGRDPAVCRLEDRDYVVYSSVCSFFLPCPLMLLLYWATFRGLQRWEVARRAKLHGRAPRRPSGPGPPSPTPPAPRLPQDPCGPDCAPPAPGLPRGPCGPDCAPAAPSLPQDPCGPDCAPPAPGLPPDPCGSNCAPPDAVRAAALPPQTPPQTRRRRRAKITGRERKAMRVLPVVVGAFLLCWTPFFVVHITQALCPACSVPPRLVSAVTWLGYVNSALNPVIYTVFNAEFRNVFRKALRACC
Description: NVS_GPCR_hDRD4.4 is a biochemical, single-readout assay that uses extracted gene-proteins from CHO in a cell-free assay. Measurements were taken 1 hour after chemical dosing in a 96-well plate.NVS_GPCR_hDRD4.4 is one of one assay component(s) measured or calculated from the NVS_GPCR_hDRD4.4 assay. It is designed to make measurements of radioligand binding, a form of binding reporter, as detected with scintillation counting signals by Filter-based radiodetection technology.Data from the assay component NVS_GPCR_hDRD4.4 was analyzed into 1 assay endpoint. This assay endpoint, NVS_GPCR_hDRD4.4, was analyzed in the positive analysis fitting direction relative to DMSO as the negative control and baseline of activity. Using a type of binding reporter, loss-of-signal activity can be used to understand changes in the binding as they relate to the gene DRD4. Furthermore, this assay endpoint can be referred to as a primary readout, because the performed assay has only produced 1 assay endpoint. To generalize the intended target to other relatable targets, this assay endpoint is annotated to the gpcr intended target family, where the subfamily is rhodopsin-like receptor.
Binding assays used specific radioligands (tritiated, iodinated) with non-radioactive competitive displacement ligands in agonist or antagonist protocols (as indicated) and various reference compounds and inhibitors to titrate specific binding to receptors and transporters. Most enzyme assays (CYPs, kinases, phosphatases, proteases, HDACs) used recombinant protein and specific substrates (fluorescence mostly, some colorimetric and radioactive) and inhibitors, followed by a biochemical separation of substrate and product. All assays for the biochemical HTS were initially run in duplicate at a single concentration (10 uM for CYP450 assays and 25 uM for all others). […] Each assay was run with positive and negative controls, and concurrent controls on every plate. The follow-up (secondary) screen tested active chemical-pairs in concentration series, as well as a few additional assays not tested in the primary screen, some selected negative inactives, and several cases re-run in the concentration series for confirmatory purposes.
In the case of `Oc1ccc(C(c2ccc(O)cc2)(C(F)(F)F)C(F)(F)F)cc1`, the AC50 is reported as 14.1 µM (active). In the case of `COc1ccc(O)c(C(C)(C)C)c1`, the outcome is reported as “inactive”. With `CCCCCCCCCC[N+](C)(C)CCCCCCCCCC` the AC50 was 25 µM (active). With `O=C(O)C(F)(F)C(F)(F)C(F)(F)C(F)(F)C(F)(F)C(F)(F)C(F)(F)C(F)(F)C(F)(F)F` the AC50 was 25 µM (active).

The compounds below were run against human Dopamine Receptor D2 (DRD2), DRD2 (gene 1813) (UniProt P14416) (assay: NVS_GPCR_hDRD2s: NovaScreen (NVS) G Protein-Coupled Receptor Assay for human Dopamine Receptor D2 (DRD2) (AID 2283266)).
Sequence of human Dopamine Receptor D2 (DRD2), DRD2 (gene 1813) (P14416 whole entry, looked up): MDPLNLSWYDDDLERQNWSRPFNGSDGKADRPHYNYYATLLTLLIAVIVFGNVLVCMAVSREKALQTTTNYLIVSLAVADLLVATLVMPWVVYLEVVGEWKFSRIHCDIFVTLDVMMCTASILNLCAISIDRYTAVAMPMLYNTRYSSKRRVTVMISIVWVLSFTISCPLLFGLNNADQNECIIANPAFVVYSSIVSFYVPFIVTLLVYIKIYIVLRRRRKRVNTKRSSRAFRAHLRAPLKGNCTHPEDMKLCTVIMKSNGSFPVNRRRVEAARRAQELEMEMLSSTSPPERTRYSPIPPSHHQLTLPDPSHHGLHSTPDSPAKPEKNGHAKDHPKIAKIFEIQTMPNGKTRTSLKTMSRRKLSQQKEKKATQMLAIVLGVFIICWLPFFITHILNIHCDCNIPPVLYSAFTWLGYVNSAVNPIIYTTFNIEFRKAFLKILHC
Summary of the method: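 Test compound (25 uM, duplicate in the primary screen; concentration series at follow-up) competed with radioligand for human DRD2 in CHO-derived membrane protein. Filter-based scintillation counting was done 1.5 hours after dosing, with loss of signal analysed against DMSO.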
With `CC(C)(c1ccccc1)c1ccc(O)cc1` the outcome was “inactive”. In the case of `Cc1cc(-c2ccc(N)c(C)c2)ccc1N`, the outcome is reported as “inactive”. For `Oc1ccc(C(c2ccc(O)cc2)(C(F)(F)F)C(F)(F)F)cc1`, the AC50 was 9.39 µM (active). With `COc1ccc(O)c(C(C)(C)C)c1` the AC50 was 25 µM (active). `CCCCCCCCCC[N+](C)(C)CCCCCCCCCC` was tested, and the AC50 was 5.51 µM (active).

These compounds were tested against D(1A) dopamine receptor (Homo sapiens) (UniProt P21728) (assay: NVS_GPCR_hDRD1: NovaScreen (NVS) G Protein-Coupled Receptor Assay for human Dopamine Receptor D1 (DRD1) (AID 2283269)).
Sequence of D(1A) dopamine receptor (Homo sapiens) (P21728 whole entry, looked up): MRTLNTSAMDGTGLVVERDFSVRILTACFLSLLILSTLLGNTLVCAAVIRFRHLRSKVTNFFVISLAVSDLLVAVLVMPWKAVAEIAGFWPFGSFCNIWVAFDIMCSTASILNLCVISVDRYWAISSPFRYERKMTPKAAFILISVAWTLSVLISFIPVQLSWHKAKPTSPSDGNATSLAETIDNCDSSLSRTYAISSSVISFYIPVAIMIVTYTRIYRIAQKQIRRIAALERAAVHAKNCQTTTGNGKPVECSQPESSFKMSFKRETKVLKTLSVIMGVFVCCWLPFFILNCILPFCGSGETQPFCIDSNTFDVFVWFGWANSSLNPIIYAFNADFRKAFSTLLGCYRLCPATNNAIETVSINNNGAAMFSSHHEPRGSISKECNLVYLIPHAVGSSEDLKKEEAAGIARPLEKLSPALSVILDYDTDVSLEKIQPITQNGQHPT
Summary of the method: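 Extracted HEK293 DRD1 is incubated 1 h with compound and a tritiated or iodinated radioligand, then filtered and counted. Screening runs 25 uM in duplicate with on-plate positive and negative controls.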
In the case of `CC(C)(c1ccccc1)c1ccc(O)cc1`, the AC50 is reported as 25 µM (active). With `Oc1ccc(C(c2ccc(O)cc2)(C(F)(F)F)C(F)(F)F)cc1` the AC50 was 2.86 µM (active). For `CCC(C)(c1ccc(O)cc1)c1ccc(O)cc1`, the AC50 was 11.3 µM (active). For `CCCCCCCCCC[N+](C)(C)CCCCCCCCCC`, the AC50 was 2.6 µM (active). In the case of `O=C(O)C(F)(F)C(F)(F)C(F)(F)C(F)(F)C(F)(F)C(F)(F)C(F)(F)C(F)(F)C(F)(F)F`, the AC50 is reported as 16.8 µM (active).

Each compound was assayed against Muscarinic acetylcholine receptor M2 (Homo sapiens) (UniProt P08172) (assay: NVS_GPCR_hM2: NovaScreen (NVS) G Protein-Coupled Receptor Assay for human Muscarinic, M2 Receptor (AID 2283273)).
Sequence of Muscarinic acetylcholine receptor M2 (Homo sapiens) (P08172 whole entry, looked up): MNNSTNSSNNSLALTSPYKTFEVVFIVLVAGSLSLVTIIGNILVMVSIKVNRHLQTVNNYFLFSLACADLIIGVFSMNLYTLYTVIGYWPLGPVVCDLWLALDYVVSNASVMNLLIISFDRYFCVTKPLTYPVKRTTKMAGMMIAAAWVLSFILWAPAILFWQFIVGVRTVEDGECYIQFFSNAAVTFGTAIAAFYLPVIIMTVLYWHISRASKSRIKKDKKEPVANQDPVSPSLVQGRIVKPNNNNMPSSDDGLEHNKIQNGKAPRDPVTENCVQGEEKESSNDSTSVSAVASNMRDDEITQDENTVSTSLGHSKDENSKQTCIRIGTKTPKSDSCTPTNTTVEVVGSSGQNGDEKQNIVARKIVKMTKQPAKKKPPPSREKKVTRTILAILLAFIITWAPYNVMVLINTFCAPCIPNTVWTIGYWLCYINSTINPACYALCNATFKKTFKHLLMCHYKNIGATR
Summary of the method: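 Radioligand competition binding, cell-free, receptor from CHO; 1 h incubation; scintillation detection. Primary testing at 25 uM in duplicate.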
With `O=C(N[C@H]1CN2CCC1CC2)c1cc2ccoc2cn1` the AC50 was 25 µM (active). `CCC(=O)O[C@H]1CC[C@H]2[C@@H]3CCC4=CC(=O)CC[C@]4(C)[C@H]3CC[C@]12C` was tested, and the outcome was “inactive”. In the case of `Oc1ccc(C(c2ccc(O)cc2)(C(F)(F)F)C(F)(F)F)cc1`, the outcome is reported as “inactive”. With `CCCCCCCCCC[N+](C)(C)CCCCCCCCCC` the AC50 was 6.18 µM (active).

These compounds were tested against human Muscarinic, M4 Receptor, CHRM4 (gene 1132) (UniProt P08173) (assay: NVS_GPCR_hM4: NovaScreen (NVS) G Protein-Coupled Receptor Assay for human Muscarinic, M4 Receptor (AID 2283274)).
Sequence of human Muscarinic, M4 Receptor, CHRM4 (gene 1132) (P08173 whole entry, looked up): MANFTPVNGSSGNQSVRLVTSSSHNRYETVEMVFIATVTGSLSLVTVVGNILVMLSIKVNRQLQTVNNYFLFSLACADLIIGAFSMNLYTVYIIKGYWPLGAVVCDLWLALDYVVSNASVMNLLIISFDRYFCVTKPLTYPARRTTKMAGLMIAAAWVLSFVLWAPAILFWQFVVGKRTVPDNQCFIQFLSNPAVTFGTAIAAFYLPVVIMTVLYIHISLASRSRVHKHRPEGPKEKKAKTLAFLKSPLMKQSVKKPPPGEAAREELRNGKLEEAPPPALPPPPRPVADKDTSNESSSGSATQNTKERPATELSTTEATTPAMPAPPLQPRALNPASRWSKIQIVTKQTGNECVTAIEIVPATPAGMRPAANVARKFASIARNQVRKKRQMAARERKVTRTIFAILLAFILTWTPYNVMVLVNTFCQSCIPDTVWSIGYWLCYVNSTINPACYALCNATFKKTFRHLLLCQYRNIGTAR
Summary of the method: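 Filter-based scintillation counting of radioligand bound to CHO-expressed human M4 preparations after 1 h; loss of signal fitted versus DMSO. Initial duplicate testing at 25 uM, concentration-response follow-up for actives.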
`CCC(=O)O[C@H]1CC[C@H]2[C@@H]3CCC4=CC(=O)CC[C@]4(C)[C@H]3CC[C@]12C` was tested, and the AC50 was 2.04 µM (active). For `Oc1ccc(C(c2ccc(O)cc2)(C(F)(F)F)C(F)(F)F)cc1`, the AC50 was 32.5 µM (active). `CCCCCCCCCC[N+](C)(C)CCCCCCCCCC` was tested, and the AC50 was 3.56 µM (active).

The compounds below were run against Muscarinic acetylcholine receptor M5 (Homo sapiens) (UniProt P08912) (assay: NVS_GPCR_hM5: NovaScreen (NVS) G Protein-Coupled Receptor Assay for human Muscarinic, M5 Receptor (AID 2283275)).
Sequence of Muscarinic acetylcholine receptor M5 (Homo sapiens) (P08912 whole entry, looked up): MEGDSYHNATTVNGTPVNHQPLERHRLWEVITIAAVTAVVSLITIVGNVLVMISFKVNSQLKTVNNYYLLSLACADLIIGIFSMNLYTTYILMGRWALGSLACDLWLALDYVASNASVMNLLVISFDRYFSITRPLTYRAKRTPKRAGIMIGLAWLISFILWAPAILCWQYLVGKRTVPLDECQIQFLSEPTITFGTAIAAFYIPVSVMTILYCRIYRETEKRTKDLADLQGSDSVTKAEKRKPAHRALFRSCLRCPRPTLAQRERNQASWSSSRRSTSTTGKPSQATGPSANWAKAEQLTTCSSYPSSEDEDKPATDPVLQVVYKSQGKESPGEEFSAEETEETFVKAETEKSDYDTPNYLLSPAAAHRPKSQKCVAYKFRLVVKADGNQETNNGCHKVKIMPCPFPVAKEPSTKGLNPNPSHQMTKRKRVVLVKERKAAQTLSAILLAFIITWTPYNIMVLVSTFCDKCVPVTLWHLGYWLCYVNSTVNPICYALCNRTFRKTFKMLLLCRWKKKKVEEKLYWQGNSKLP
Summary of the method: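 Chemicals passing a primary duplicate screen at 25 uM were run as singleton concentration series, maximum 50 uM. Displacement of a specific radioligand from CHO-extracted receptor was read by filter scintillation after 1 h, relative to DMSO.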
`CC(C)(c1ccccc1)c1ccc(O)cc1` was tested, and the outcome was “inactive”. `Oc1ccc(C(c2ccc(O)cc2)(C(F)(F)F)C(F)(F)F)cc1` was tested, and the AC50 was 18.4 µM (active). In the case of `CCCCCCCCCC[N+](C)(C)CCCCCCCCCC`, the AC50 is reported as 2.39 µM (active).
